Data taken from PubChem BioAssay (Tox21).
Results filed as inconclusive are left out. The source made the active and inactive calls. Unless noted, calls follow the shape of the dose curve; as a rule, active = well fitted curve in the direction sought with a large enough effect in the repeat runs; inconclusive = weak or mixed curves; inactive = no such curve, though single readings can be large; an effect the other way counts as inactive or inconclusive.

Tests used:
[1] = qHTS assay to test for compound auto fluorescence at 535 nm (green) in HEK293 cells (AID 720680)
[2] = qHTS assay to test for compound auto fluorescence at 460 nm (blue) in HEK293 cell free culture (AID 720681)
Procedure, shortened: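 Test compounds were pinned into cell-free culture medium (DMEM with 10% FBS) and fluorescence was read directly at Ex/Em 405/460 nm. Signals were expressed as fluorescence equivalents of triamterene, with DMSO vehicle as control.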

[3] = qHTS assay to test for compound auto fluorescence at 535 nm (green) in HEK293 cell free culture (AID 720682)
Procedure, shortened: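 Intrinsic compound fluorescence is measured in culture medium containing 10% FBS, with excitation at 485 nm and detection at 535 nm, referenced to fluorescein.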

[4] = qHTS assay to test for compound auto fluorescence at 590 nm (red) in HEK293 cell free culture (AID 720683)
Procedure, shortened: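 Tox21 10K library compounds were pinned into cell-free DMEM with 10% FBS and fluorescence was read at excitation 540 nm. Activity is expressed as Rose Bengal sodium equivalency.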

[5] = qHTS assay to test for compound auto fluorescence at 590 nm (red) in HepG2 cell free culture (AID 720684)
Procedure, shortened: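 Readout: intrinsic compound fluorescence at 590 nm emission after 540 nm excitation, scaled to Rose Bengal sodium. Matrix was cell-free MEM with 10% FBS; DMSO vehicle wells served as control.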

[6] = qHTS assay to test for compound auto fluorescence at 460 nm (blue) in HepG2 cell free culture (AID 720685)
Procedure, shortened: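 Cell-free plates of MEM plus 10% FBS received 23 nL compound or DMSO vehicle; blue-channel (405/460 nm) intensity scored against triamterene as reference fluorophore.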

[7] = qHTS assay to test for compound auto fluorescence at 535 nm (green) in HepG2 cell free culture (AID 720686)
[8] = qHTS assay to test for compound auto fluorescence at 460 nm (blue) in HepG2 cells (AID 720687)
Procedure, shortened: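 Cells (2,000/well in MEM with 10% FBS) attached overnight at 37 C, then were exposed to compound or DMSO for 1 hr at 37 C, 5% CO2. Fluorescence read at Ex/Em 405/460 nm, expressed as triamterene-equivalent signal.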

[9] = target: Glucocorticoid receptor (Homo sapiens) (UniProt P04150); test: qHTS assay to identify small molecule agonists of the glucocorticoid receptor (GR) signaling pathway (AID 720691; active = well fitted activation curve with a large enough effect in the signal ratio in the repeat runs, not every such curve was filed as active; the % refers to the signal ratio; also: potency is read from the fitted curve at half-maximal effect); conditions: GR-bla HeLa, beta-lactamase reporter ratio, 18 h; activation: at 62.4 µM (top of the series)
Sequence of Glucocorticoid receptor (Homo sapiens) (P04150 whole entry, looked up): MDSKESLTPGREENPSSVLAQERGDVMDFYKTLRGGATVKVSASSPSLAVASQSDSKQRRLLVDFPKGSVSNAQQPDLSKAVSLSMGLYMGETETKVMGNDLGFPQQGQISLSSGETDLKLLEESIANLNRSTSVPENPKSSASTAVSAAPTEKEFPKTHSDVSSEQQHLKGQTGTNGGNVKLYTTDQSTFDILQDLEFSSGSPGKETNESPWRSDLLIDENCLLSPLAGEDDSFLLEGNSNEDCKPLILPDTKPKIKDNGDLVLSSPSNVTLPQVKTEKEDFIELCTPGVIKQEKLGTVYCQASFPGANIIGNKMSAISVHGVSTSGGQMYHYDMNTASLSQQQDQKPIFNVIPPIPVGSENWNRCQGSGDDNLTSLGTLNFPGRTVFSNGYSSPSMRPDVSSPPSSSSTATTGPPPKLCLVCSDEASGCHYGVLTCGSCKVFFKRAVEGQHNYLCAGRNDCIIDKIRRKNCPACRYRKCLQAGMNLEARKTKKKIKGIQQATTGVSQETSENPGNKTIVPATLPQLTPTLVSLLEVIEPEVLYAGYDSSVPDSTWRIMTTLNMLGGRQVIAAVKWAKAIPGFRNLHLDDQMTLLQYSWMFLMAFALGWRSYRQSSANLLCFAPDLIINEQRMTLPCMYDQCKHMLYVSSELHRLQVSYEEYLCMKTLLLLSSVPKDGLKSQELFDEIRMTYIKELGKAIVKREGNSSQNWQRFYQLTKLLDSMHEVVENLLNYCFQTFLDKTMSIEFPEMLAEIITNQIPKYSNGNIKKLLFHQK
Procedure, shortened: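 Steps: seed GR-bla HeLa cells, incubate 4 h at 37 C/5% CO2; pin-transfer DMSO-dissolved compounds; incubate 18 h at 37 C; add LiveBLAzer B/G FRET substrate; after 2 h at room temperature, measure fluorescence.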

[10] = target: Glucocorticoid receptor (Homo sapiens) (UniProt P04150); test: qHTS assay to identify small molecule antagonists of the glucocorticoid receptor (GR) signaling pathway (AID 720692; active = well fitted inhibition curve with a large enough effect in the signal ratio in the repeat runs, not every such curve was filed as active; the % refers to the signal ratio; also: potency is read from the fitted curve at half-maximal effect)
Procedure, shortened: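 Antagonism was scored as loss of dexamethasone-driven (5 nM final) reporter signal in HeLa cells bearing a glucocorticoid response element–beta-lactamase construct, after 18 h compound exposure at 37 C and 2 h FRET substrate loading.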

[11] = qHTS assay to identify small molecule antagonists of the glucocorticoid receptor (GR) signaling pathway - cell viability counter screen (AID 720693); also: nearly all actives have a fitted effect of over 55% in size
[12] = qHTS assay for identifying genotoxic compounds that show differential cytotoxicity against isogenic chicken DT40 cell lines with known DNA damage response pathways - wild type cell line (AID 743012); also: nearly all actives have a fitted effect of over 60% in size; also: potency is read from the fitted curve at half-maximal effect
Procedure, shortened: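 Cytotoxicity in repair-proficient parental chicken DT40 cells serves as the comparator for Rad54/Ku70- and Rev3-deficient lines. Cells were exposed to compounds for 40 h at 37 C/5% CO2, and ATP-based luminescence (CellTiter-Glo) measured viability.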

[13] = qHTS assay for identifying genotoxic compounds that show differential cytotoxicity against isogenic chicken DT40 cell lines with known DNA damage response pathways - Rev3 mutant cell line (AID 743014); also: nearly all actives have a fitted effect of over 55% in size; also: potency is read from the fitted curve at half-maximal effect
[14] = qHTS assay for identifying genotoxic compounds that show differential cytotoxicity against isogenic chicken DT40 cell lines with known DNA damage response pathways - Rad54/Ku70 mutant cell line (AID 743015); also: nearly all actives have a fitted effect of over 60% in size; also: potency is read from the fitted curve at half-maximal effect
[15] = qHTS assay to identify small molecule antagonists of the androgen receptor (AR) signaling pathway - cell viability counter screen (AID 743033; also: nearly all actives have a fitted effect of over 45% in size)
[16] = target: Androgen receptor (Homo sapiens) (UniProt P10275); test: qHTS assay to identify small molecule antagonists of the androgen receptor (AR) signaling pathway (AID 743035; active = well fitted inhibition curve with a large enough effect in the signal ratio in the repeat runs, not every such curve was filed as active; the % refers to the signal ratio)
Sequence of Androgen receptor (Homo sapiens) (P10275 whole entry, looked up): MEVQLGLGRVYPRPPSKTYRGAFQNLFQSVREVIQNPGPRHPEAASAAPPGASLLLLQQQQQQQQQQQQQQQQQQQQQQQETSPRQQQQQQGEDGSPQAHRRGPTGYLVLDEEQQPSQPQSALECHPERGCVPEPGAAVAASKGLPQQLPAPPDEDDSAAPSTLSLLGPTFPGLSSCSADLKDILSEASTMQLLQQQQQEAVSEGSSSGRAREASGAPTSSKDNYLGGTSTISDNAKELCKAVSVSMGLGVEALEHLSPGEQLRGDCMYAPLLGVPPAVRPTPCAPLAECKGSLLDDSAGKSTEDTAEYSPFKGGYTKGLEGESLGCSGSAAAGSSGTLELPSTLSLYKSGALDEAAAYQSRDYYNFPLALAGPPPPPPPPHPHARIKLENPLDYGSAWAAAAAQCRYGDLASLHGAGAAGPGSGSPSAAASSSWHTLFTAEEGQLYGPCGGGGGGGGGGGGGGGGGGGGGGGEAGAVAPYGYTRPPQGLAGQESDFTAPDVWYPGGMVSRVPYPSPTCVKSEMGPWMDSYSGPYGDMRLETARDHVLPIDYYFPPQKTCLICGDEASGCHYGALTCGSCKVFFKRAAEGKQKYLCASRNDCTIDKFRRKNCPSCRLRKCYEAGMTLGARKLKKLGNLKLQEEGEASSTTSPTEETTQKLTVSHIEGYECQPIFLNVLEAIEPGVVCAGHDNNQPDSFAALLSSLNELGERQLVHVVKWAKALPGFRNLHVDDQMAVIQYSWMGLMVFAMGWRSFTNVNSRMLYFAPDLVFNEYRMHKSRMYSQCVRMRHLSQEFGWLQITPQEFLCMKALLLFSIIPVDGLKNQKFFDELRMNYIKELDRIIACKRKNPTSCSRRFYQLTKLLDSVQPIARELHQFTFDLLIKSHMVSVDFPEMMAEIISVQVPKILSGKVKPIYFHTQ
Procedure, shortened: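 Steps: seed AR-UAS-bla GripTite HEK293 cells, incubate 4 h at 37C; pin in test compound, then add agonist R1881; incubate 16 h at 37C; add LiveBLAzer B/G FRET substrate, 2 h at room temperature; read fluorescence.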

[17] = target: Androgen receptor (Homo sapiens) (UniProt P10275); test: qHTS assay to identify small molecule agonists of the androgen receptor (AR) signaling pathway (AID 743036; active = well fitted activation curve with a large enough effect in the signal ratio in the repeat runs, with a control signal flat, not every such curve was filed as active; the % refers to the signal ratio)
Procedure, shortened: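 Agonist activity was scored by beta-lactamase reporter fluorescence in stably transfected HEK293 cells exposed to compounds for 16 h at 37C and 5% CO2. Substrate loading took 2 h at room temperature.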

[18] = target: Androgen receptor (Homo sapiens) (UniProt P10275); test: qHTS assay to identify small molecule agonists of the androgen receptor (AR) signaling pathway using the MDA cell line (AID 743040; also: nearly all actives have a fitted effect of over 20% in size)
Procedure, shortened: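 Agonist activity is measured as luciferase luminescence in human MDA-kb2 cells whose MMTV reporter responds to both AR and GR. Compounds in DMSO incubate 16 h at 37C, 0% CO2, and ONE-Glo is read after 30 min.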

[19] = qHTS assay to identify small molecule antagonists of the androgen receptor (AR) signaling pathway using the MDA cell line - cell viability counter screen (AID 743041; also: nearly all actives have a fitted effect of over 45% in size)
Procedure, shortened: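 qHTS viability read-out; MDA-kb2 AR-luc; R1881-stimulated; 16 h exposure at 37C, 0% CO2; CellTiter-Fluor, 30 min; fluorescence intensity.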

[20] = target: Androgen receptor (Homo sapiens) (UniProt P10275); test: qHTS assay to identify small molecule antagonists of the androgen receptor (AR) signaling pathway using the MDA cell line (AID 743042; also: nearly all actives have a fitted effect of over 55% in size)
Procedure, shortened: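 MDA-kb2 cells (human breast carcinoma, stably carrying an MMTV-luciferase reporter responsive to AR and GR) were plated at 3,000 cells/well and preincubated 5 hr at 37C, then given compound plus R1881 agonist for 16 h. ONE-Glo luminescence was read.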

Measured: Potency

CNC(C)[C@@H]1CC[C@@H](N)[C@@H](O[C@H]2[C@H](O)[C@@H](O[C@H]3OC[C@](C)(O)[C@H](NC)[C@H]3O)[C@H](N)C[C@@H]2N)O1 (stereo partly drawn)
inactive: [1] | [2] | [3] | [4] | [5] | [6] | [7] | [8]

C[N+]1(C)CCN(CC(O)(c2ccccc2)C2CCCCC2)CC1 (stereo not drawn)
inactive: all assays above

CCN(CC)CCC(=O)N1c2ccccc2Sc2ccc(C(F)(F)F)cc21
active: [10] 23.9 µM | [12] 5.96 µM | [13] 10.6 µM | [14] 8.41 µM
not listed: [16] | [17] | [18] | [19] | [20]
inactive: all other assays above

CN1CCN(C(c2ccccc2)c2ccc(Cl)cc2)CC1 (stereo not drawn)
active: [12] 9.02 µM | [13] 10.1 µM | [14] 11.4 µM
not listed: [16] | [17] | [18] | [20]
inactive: all other assays above

CCC(C)C(C(=O)OCC[N+](C)(CC)CC)c1ccccc1 (stereo not drawn)
active: [12] 29.8 µM | [13] 29.8 µM | [14] 26.6 µM
not listed: [16] | [17] | [18] | [20]
inactive: all other assays above

N[C@@H](C(=O)N[C@@H]1C(=O)N2C(C(=O)O)=C(CSc3cn[nH]n3)CS[C@H]12)c1ccc(O)cc1
not listed: [16]
inactive: all other assays above

O=C(O)C1CCCN1 (stereo not drawn)
not listed: [16] | [17] | [18] | [20]
inactive: all other assays above

CC1CCCC1
inactive: [1] | [2] | [3] | [4] | [5] | [6] | [7] | [8]

CN[C@@H]1[C@H](O[C@H]2[C@H](O[C@H]3[C@H](O)[C@@H](O)[C@H](N=C(N)N)[C@@H](O)[C@@H]3N=C(N)N)O[C@@H](C)[C@]2(O)CO)O[C@@H](CO)[C@H](O)[C@H]1O
not listed: [17]
inactive: all other assays above

CCCCCCCCCCCCOCCCN
inactive: all assays above

CC1C(=O)CC2C3(C)CCC2(C(C)C(=O)O)C(=O)C13 (stereo not drawn)
not listed: [16] | [17] | [18] | [20]
inactive: all other assays above

CCOC(=O)[C@H](CCc1ccccc1)N[C@@H](C)C(=O)N1CC2(C[C@H]1C(=O)O)SCCS2
not listed: [16] | [17] | [18] | [20]
inactive: all other assays above

CC(C)(C)NCC(O)c1ccc(O)c(CO)n1 (stereo not drawn)
not listed: [16] | [17] | [18] | [20]
inactive: all other assays above

CC(=O)Oc1c(C)cc(OCC(O)CNC(C)C)c(C)c1C (stereo not drawn)
active: [9] 21.3 µM
not listed: [16] | [17] | [18] | [20]
inactive: all other assays above

Cc1ncc(COP(=O)(O)O)c(CN)c1O
not listed: [13] | [14] | [15] | [16] | [17] | [18] | [19] | [20]
inactive: all other assays above
